# According to PMC11062922 (Nature Chemical Biology, 2023):
# Where two headings read alike, the source gives them in different places.
# Legend:
# Parameters in all cases: species or system human, MV4-11 + K-562 + COLO205 + SK-N-BE2 + OVCAR-8
# ADCK1 = details: read-out: apparent Kd, n = 1
# CSNK1A1 = details: read-out: apparent Kd, compound concentrations: 100 nM and 1000 nM (sheet 'Samples'), n = 1
# CSNK1E = details: read-out: apparent Kd, compound concentrations: 100 nM and 1000 nM (sheet 'Samples'), n = 1
# MAPK8 = details: read-out: apparent Kd, compound concentrations: 100 nM and 1000 nM (sheet 'Samples'), n = 1
# RIOK2 = details: read-out: apparent Kd, n = 1
# PRKX = details: read-out: apparent Kd, compound concentrations: 100 nM and 1000 nM (sheet 'Samples'), n = 1
# ROCK2 = details: read-out: apparent Kd, n = 1
# CDK17 = details: read-out: apparent Kd, compound concentrations: 100 nM and 1000 nM (sheet 'Samples'), n = 1
# TNIK = details: read-out: apparent Kd, n = 1
# EPHA2 = details: read-out: apparent Kd; compound concentrations:100 nM and 1000 nM (sheet 'Samples'); n = 1
# EPHB2 = details: read-out: apparent Kd; compound concentrations:100 nM and 1000 nM (sheet 'Samples'); n = 1
# EPHB4 = details: read-out: apparent Kd; compound concentrations:100 nM and 1000 nM (sheet 'Samples'); n = 1
# PHKG2 = details: read-out: apparent Kd; compound concentrations:100 nM and 1000 nM (sheet 'Samples'); n = 1
# SRC = details: read-out: apparent Kd; compound concentrations:100 nM and 1000 nM (sheet 'Samples'); n = 1
# YES1 = details: read-out: apparent Kd; compound concentrations:100 nM and 1000 nM (sheet 'Samples'); n = 1
# STK3 = details: read-out: apparent Kd; compound concentrations: 100 nM and 1000 nM (sheet 'Samples'), CATDS: 2.2839730138462501E-2; n = 1
# [1] = compound concentrations:100 nM and 1000 nM (sheet 'Samples')
smiles,measurement,setting,value
c1cnn2ncc(-c3ccnc(Nc4ccc5c(c4)OCCO5)n3)c2c1 [GW806290X],potency estimated from few doses,"ADCK1; compound concentrations: 100 nM and 1000 nM (sheet 'Samples'), CATDS: 2.0516224728304101E-2",1820 nM
same,potency estimated from few doses,CSNK1A1; CATDS: 2.11429118311642E-2,1620 nM
same,potency estimated from few doses,CSNK1E; CATDS: 2.4076386460309102E-2,1050 nM
same,potency estimated from few doses,MAPK8; CATDS: 3.07479356857355E-2,532 nM
same,potency estimated from few doses,"RIOK2; compound concentrations: 100 nM and 1000 nM (sheet 'Samples'), CATDS: 4.9537974032322102E-2",183 nM
NCC(NC(=O)c1cc(-c2cn[nH]c2)c(-c2ccnc3[nH]ccc23)s1)c1ccccc1.NCC(NC(=O)c1cc(-c2cn[nH]c2)c(-c2ccnc3[nH]ccc23)s1)c1ccccc1.O=C(O)C(F)(F)F.O=C(O)C(F)(F)F (stereo not shown) [GSK1325775A],potency estimated from few doses,CSNK1A1; CATDS: 3.28567634973949E-2,1500 nM
same,potency estimated from few doses,PRKX; CATDS: 4.4311971030028298E-2,641 nM
same,potency estimated from few doses,"ROCK2; compound concentrations: 100 nM and 1000 nM (sheet 'Samples'), CATDS: 0.17011597804612999",47.4 nM
Cc1cc(-c2ccnc(Nc3cccc(C#N)c3)n2)cc(C)c1O [GSK1440913A],potency estimated from few doses,"ADCK1; compound concentrations: 100 nM and 1000 nM (sheet 'Samples'), CATDS: 7.9755280277017199E-2",1350 nM
CCN(CC)Cc1ccc(Nc2nccc(-c3cnn4ncccc34)n2)cc1 [GW780056X],potency estimated from few doses,"ADCK1; compound concentrations: 100 nM and 1000 nM (sheet 'Samples'), CATDS: 2.0575256748511801E-2",1200 nM
same,potency estimated from few doses,CDK17; CATDS: 2.15986885679498E-2,1030 nM
same,potency estimated from few doses,CSNK1E; CATDS: 7.3916034222461E-2,72.1 nM
same,potency estimated from few doses,MAPK8; CATDS: 2.1413758236852699E-2,1050 nM
COc1cc(Nc2nccc(-c3cnn4ncccc34)n2)cc(OC)c1 [GW801372X],potency estimated from few doses,CDK17; CATDS: 1.7691642172044799E-2,1920 nM
same,potency estimated from few doses,MAPK8; CATDS: 2.2830325415810902E-2,746 nM
same,potency estimated from few doses,"RIOK2; compound concentrations: 100 nM and 1000 nM (sheet 'Samples'), CATDS: 1.79748800643771E-2",1790 nM
CN(c1ccc(NC(=O)NCCN2CCOCC2)cc1)c1ccnc(Nc2ccc(CS(C)(=O)=O)cc2)n1.Cl [GW830365A],potency estimated from few doses,"ADCK1; compound concentrations: 100 nM and 1000 nM (sheet 'Samples'), CATDS: 4.75269778892356E-2",1550 nM
Cl.Cl.NC(CNC(=O)c1cc(Br)c(-c2ccnc3[nH]ccc23)s1)c1ccccc1.NC(CNC(=O)c1cc(Br)c(-c2ccnc3[nH]ccc23)s1)c1ccccc1 (stereo not shown) [GSK1322949A],potency estimated from few doses,"ROCK2; compound concentrations: 100 nM and 1000 nM (sheet 'Samples'), CATDS: 0.12553300825941399",122 nM
O=C1N=C(NCc2cccs2)O/C1=C\c1ccc2ncccc2c1 [RO4624208-000],potency estimated from few doses,PRKX; CATDS: 5.4979506066670798E-2,966 nM
same,potency estimated from few doses,"TNIK; compound concentrations: 100 nM and 1000 nM (sheet 'Samples'), CATDS: 4.4189138056131998E-2",2330 nM
CNCc1ccc(-c2cc(-c3nc(-c4ccc(S(=O)(=O)C(C)C)cc4)cnc3N)on2)cc1 [VE-822],potency estimated from few doses,TNIK; [1],1650 nM
CCCc1cc(N2CCCN(C)CC2)nc2sc3c(N)ncnc3c12 [BI00604564],potency estimated from few doses,"ADCK1; compound concentrations: 100 nM and 1000 nM (sheet 'Samples'), CATDS: 0.15175006426197701",1550 nM
same,potency estimated from few doses,"RIOK2; compound concentrations: 100 nM and 1000 nM (sheet 'Samples'), CATDS: 0.19130476647028",959 nM
CS(=O)(=O)Nc1ccc(-c2ccnc3[nH]ccc23)cc1 [GSK993273A],potency estimated from few doses,RIOK2; [1],1670 nM
CC(=O)N[C@@H](Cc1ccc(OP(=O)(O)O)cc1)C(=O)N[C@H]1CCC(=O)N2CCC[C@@H](C(=O)NCc3ccc(Cl)cc3)N2C1=O [RO0325308-000],potency estimated from few doses,EPHA2,1130 nM
same,potency estimated from few doses,EPHB2,56.3 nM
same,potency estimated from few doses,EPHB4,59.9 nM
same,potency estimated from few doses,PHKG2,1880 nM
same,potency estimated from few doses,RIOK2; [1],141 nM
same,potency estimated from few doses,SRC,1040 nM
same,potency estimated from few doses,YES1,1030 nM
CNCC#Cc1c(F)ccc2c1/C(=C/c1[nH]ccc1OC)C(=O)N2.Cl [RO0281601-001],potency estimated from few doses,CDK17; CATDS: 2.8122134627670499E-2,838 nM
same,potency estimated from few doses,STK3,1650 nM
same,potency estimated from few doses,"TNIK; compound concentrations: 100 nM and 1000 nM (sheet 'Samples'), CATDS: 2.1303462940689799E-2",2180 nM
CCn1c(-c2nonc2N)nc2c(C#CC(C)(C)O)nc(O[C@@H](CN)c3ccccc3)cc21.O=C(O)C(F)(F)F [GSK1007102B],potency estimated from few doses,ADCK1; [1],788 nM
same,potency estimated from few doses,ROCK2; [1],1670 nM
COC(=O)c1cccc(NC(=O)NC2CCN(c3ccnc(Nc4cc(OC)c(OC)c(OC)c4)n3)C2)c1 (stereo not shown) [GSK1379767A],potency estimated from few doses,"RIOK2; compound concentrations: 100 nM and 1000 nM (sheet 'Samples'), CATDS: 9.3299595876540298E-2",2110 nM
c1ccc(-c2n[nH]cc2Nc2ccnc3ccccc23)nc1 [GW694077X],potency estimated from few doses,CSNK1A1; CATDS: 2.3053021042780501E-2,2030 nM
same,potency estimated from few doses,CSNK1E; CATDS: 2.3726321551731398E-2,1790 nM
same,potency estimated from few doses,MAPK8; CATDS: 2.3443095841232799E-2,1880 nM
same,potency estimated from few doses,"RIOK2; compound concentrations: 100 nM and 1000 nM (sheet 'Samples'), CATDS: 3.1389541451057497E-2",683 nM
COc1cc(Nc2nccc(N3CCC(NC(=O)c4cccc(NC(C)=O)c4)C3)n2)cc(OC)c1OC (stereo not shown) [GSK1379754A],potency estimated from few doses,"ADCK1; compound concentrations: 100 nM and 1000 nM (sheet 'Samples'), CATDS: 8.2961514797517094E-2",1820 nM
NC(=O)c1cc(-c2ccccc2)cc2c(C3CCNCC3)c[nH]c12 [GSK301362A],potency estimated from few doses,ADCK1; [1],1520 nM
